# Test results as given in paper PMC7862700, “An all-to-all approach to the identification of sequence-specific readers for epigenetic DNA modifications on cytosine”.
# Columns and labels:
# Test in all cases: DAPPL (digital affinity profiling via proximity ligation, sequencing); 10 mM Tris-HCl pH 7.5, 50 mM NaCl, 1 mM DTT, 4% glycerol, room temperature, 30 min; GST-TFs on glutathione beads, 16-mer random dsDNA library, 0.1% formaldehyde crosslink after washing; high values mean tight binding
# Details in all cases: protein: recombinant; tags: N-terminal GST; dsDNA, one strand shown
# ELK1 = target: T1, ELK1 (Homo sapiens, UniProt P19419 1-428)
# T1 sequence: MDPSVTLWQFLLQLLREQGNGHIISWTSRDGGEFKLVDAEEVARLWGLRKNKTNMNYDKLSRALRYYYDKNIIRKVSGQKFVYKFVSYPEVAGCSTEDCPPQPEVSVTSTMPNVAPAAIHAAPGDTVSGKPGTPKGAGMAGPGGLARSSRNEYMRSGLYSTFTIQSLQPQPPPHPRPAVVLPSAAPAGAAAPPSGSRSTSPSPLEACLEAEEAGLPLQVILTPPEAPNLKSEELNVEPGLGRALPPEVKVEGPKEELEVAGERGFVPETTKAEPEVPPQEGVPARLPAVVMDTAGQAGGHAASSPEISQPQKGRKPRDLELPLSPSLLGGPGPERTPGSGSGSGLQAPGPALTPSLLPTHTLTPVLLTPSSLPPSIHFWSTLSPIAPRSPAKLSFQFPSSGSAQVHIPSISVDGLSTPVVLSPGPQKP
# In short: (§1)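 GST fusions of human transcription factors were expressed in yeast and captured with glutathione beads. Once given DNA barcodes and pooled alongside a tag-only sample, they were incubated for 30 min at room temperature with 200 nmole of a random double-stranded 16-mer DNA library in Tris/NaCl/DTT/glycerol buffer, then washed, crosslinked (0.1% formaldehyde), proximity-ligated, PCR-amplified and sequenced on an Illumina NextSeq500. The binding signal of each hexamer is its read frequency for a factor divided by its frequency for the tag-only sample.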
# ELF1 = ELF1 (Homo sapiens, UniProt P32519 1-619)
# ELF1, sequence (P32519 whole entry): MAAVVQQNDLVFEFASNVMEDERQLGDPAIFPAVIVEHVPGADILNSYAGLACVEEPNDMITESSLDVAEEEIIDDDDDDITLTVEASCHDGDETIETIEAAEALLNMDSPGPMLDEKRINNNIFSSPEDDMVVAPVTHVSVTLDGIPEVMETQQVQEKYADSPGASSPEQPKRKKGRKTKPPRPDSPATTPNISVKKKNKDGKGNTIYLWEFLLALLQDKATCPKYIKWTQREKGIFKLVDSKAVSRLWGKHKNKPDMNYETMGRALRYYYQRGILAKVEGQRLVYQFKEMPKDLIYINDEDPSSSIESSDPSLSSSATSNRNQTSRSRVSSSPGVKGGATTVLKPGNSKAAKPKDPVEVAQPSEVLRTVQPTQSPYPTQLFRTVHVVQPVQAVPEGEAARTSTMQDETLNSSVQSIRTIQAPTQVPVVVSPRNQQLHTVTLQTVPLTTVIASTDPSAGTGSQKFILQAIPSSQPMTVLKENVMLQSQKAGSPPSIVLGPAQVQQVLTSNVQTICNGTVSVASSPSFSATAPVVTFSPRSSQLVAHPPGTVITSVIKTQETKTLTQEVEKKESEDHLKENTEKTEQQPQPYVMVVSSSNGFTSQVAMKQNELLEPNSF
# In short: as §1
# ETV5 = ETV5 (Homo sapiens, UniProt P41161 1-510)
# ETV5, sequence (P41161 whole entry): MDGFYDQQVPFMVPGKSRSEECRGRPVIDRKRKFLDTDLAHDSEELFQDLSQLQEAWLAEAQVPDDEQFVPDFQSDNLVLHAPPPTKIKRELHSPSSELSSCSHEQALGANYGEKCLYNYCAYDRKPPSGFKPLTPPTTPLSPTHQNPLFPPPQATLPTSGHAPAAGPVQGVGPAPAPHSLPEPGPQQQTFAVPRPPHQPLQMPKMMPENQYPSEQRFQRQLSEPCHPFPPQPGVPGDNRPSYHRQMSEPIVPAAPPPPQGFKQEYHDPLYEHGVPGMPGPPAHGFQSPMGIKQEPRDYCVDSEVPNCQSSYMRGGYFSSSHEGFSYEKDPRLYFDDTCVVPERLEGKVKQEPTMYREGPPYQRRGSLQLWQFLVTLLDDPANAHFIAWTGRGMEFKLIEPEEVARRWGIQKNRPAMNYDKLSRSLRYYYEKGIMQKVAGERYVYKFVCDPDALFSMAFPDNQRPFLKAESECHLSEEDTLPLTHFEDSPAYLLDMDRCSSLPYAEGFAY
# In short: as §1
# ELK4 = target: T2, ELK4 (Homo sapiens, UniProt P28324-2 1-405)
# T2 sequence: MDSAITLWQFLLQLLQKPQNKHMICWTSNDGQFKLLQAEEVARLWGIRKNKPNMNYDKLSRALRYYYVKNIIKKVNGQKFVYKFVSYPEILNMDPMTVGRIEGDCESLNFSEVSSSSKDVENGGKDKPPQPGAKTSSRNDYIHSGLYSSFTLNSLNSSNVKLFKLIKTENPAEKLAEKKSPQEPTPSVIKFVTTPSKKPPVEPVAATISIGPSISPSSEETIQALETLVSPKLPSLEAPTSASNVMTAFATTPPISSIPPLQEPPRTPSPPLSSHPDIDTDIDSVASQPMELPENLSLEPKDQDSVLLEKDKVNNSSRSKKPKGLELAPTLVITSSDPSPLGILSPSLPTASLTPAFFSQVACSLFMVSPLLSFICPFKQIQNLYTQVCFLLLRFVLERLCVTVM
# In short: as §1
# ETV1 = ETV1 (Homo sapiens, UniProt P50549 1-477)
# ETV1, sequence (P50549 whole entry): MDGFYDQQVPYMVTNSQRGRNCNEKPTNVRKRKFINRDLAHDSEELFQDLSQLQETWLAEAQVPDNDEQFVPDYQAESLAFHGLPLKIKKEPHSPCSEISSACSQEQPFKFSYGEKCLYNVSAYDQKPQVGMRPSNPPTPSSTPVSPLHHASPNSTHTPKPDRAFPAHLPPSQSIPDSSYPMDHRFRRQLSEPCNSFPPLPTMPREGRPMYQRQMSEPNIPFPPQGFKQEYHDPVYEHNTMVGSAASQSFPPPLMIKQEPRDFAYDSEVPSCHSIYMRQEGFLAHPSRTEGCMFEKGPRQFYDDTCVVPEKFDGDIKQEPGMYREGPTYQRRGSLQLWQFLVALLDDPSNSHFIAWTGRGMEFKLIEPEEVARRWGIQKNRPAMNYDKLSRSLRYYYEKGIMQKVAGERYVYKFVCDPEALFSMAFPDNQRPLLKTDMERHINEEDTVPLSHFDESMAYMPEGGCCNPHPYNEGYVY
# In short: as §1
# ERF = target: T3, ERF (Homo sapiens, UniProt P50548 1-548)
# T3 sequence: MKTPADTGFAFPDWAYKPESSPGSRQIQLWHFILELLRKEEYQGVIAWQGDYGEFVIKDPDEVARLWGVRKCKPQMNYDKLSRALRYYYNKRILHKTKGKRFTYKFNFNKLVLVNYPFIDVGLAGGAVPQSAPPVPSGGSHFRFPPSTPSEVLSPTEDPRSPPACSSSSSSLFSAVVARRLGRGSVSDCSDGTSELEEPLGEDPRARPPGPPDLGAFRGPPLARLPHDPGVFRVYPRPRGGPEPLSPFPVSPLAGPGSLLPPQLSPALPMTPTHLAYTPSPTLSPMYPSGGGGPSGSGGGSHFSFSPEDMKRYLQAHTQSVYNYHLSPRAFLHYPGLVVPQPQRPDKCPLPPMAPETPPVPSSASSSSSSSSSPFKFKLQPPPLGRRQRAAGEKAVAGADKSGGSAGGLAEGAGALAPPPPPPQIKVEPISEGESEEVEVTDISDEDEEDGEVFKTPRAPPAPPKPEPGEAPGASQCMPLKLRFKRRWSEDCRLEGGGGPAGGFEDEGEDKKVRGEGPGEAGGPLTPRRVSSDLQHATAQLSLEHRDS
# In short: as §1
# SPDEF = target: T4, SPDEF (Homo sapiens, UniProt O95238 1-335)
# T4 sequence: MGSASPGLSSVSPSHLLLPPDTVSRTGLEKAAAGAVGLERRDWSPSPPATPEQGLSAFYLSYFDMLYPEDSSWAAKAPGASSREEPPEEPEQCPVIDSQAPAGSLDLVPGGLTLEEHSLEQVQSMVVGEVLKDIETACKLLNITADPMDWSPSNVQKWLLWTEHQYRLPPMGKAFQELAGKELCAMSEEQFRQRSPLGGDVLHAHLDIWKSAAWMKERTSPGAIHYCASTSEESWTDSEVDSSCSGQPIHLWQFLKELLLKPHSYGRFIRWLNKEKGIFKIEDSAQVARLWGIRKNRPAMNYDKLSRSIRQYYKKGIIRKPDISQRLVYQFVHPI
# In short: as §1
sequence,measurement,setting,value
ACGGTA,binding signal,ELK1,"1.03 fold enrichment (6-mer frequency, TF over GST control)"
same,binding signal,ELF1,"1.01 fold enrichment (6-mer frequency, TF over GST control)"
same,binding signal,ETV5,"1.04 fold enrichment (6-mer frequency, TF over GST control)"
same,binding signal,ELK4,"1.02 fold enrichment (6-mer frequency, TF over GST control)"
same,binding signal,ETV1,"1.01 fold enrichment (6-mer frequency, TF over GST control)"
same,binding signal,ERF,"1.09 fold enrichment (6-mer frequency, TF over GST control)"
same,binding signal,SPDEF,"1.05 fold enrichment (6-mer frequency, TF over GST control)"
